Bioassay records deposited in PubChem by National Center for Advancing Translational Sciences (NCATS).
DT40 TDP1 no CPT = qHTS for Inhibitors of human tyrosyl-DNA phosphodiesterase 1 (TDP1): qHTS in cells in absence of CPT; DT40 Tdp1-/- hTDP1 cells, no CPT, ATP luminescence, 48 h; Potency, µM (titrated, usually from 46.2 µM), for the others: at the highest dose activity change, negative = growth inhibition, hits mostly inhibitors; hit rate 15% among 420,000; note: potency is the fitted concentration of half-maximal effect; nearly all actives have a fitted effect of over 55% in size
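Cells were dispensed at 400 per well, compounds added by pin tool, plates incubated ≥48 hr at 37 °C, then CellTiter-Glo added for 30 min at room temperature before luminescence reading. Line: DT40 Tdp1-/- complemented with hTDP1; camptothecin omitted.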
DT40 TDP1 CPT = DT40-hTDP1 cell growth loss with CPT | chicken DT40 Tdp1-/-;hTDP1 cells + 20 nM CPT, ATP luminescence, 48 h | Potency, µM (highest dose often 46.2 µM), for inactives: top-dose activity change, negative = growth inhibition, actives largely listed as inhibitors | hit rate 12% among 420,000; note: potency is the fitted concentration of half-maximal effect; nearly all actives have a fitted effect of over 55% in size
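Chicken DT40 Tdp1-/- cells complemented with human TDP1, 400 cells/well, exposed to compounds plus 20 nM camptothecin for at least 48 h at 37 C; viability read as ATP content by CellTiter-Glo luminescence.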
TDP1 inh = inhibitors of human tyrosyl-DNA phosphodiesterase TDP1 | Potency, µM (highest dose often 130 µM), for inactives: at the top dose activity change, negative = inhibition, most hits filed as inhibitors | hit rate 0.28% among 350,000 | recombinant TDP1, AlphaScreen DNA substrate cleavage | Q9NUW8; note: potency is the fitted concentration of half-maximal effect; nearly all actives have a fitted effect of over 40% in size
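AlphaScreen read-out: signal falls as enzyme removes the 3' tyrosine-FITC from a 5'-biotinylated DNA oligo (15 nM, 5 min, RT). Enzyme was E. coli-made recombinant Tdp1 at 1 nM, exposed to compound for 15 min beforehand; beads 10 ug/ml, 10 min.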
CtBP-E1A inh = CtBP/E1A binding inhibition; AlphaScreen GST-E1A/His-CtBP binding, 1536-well; stronger effect = lower value; AID 651724; hit rate 0.49% among 340,000; activity change, % (concentration not given with the values); in the data active = activity change below about -65%; inconclusive = mostly about -30% to -63%
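In 5 uL wells, 23 nL compound meets equimolar GST-E1A and His-CtBP (5X stock 125 nM each) for 2 h, 37 °C. Beads (5X, 50 ug/mL) then 1 h, 37 °C, dark.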
Six1-Eya2 blk = Six1/Eya2 interaction inhibition; Q15475+O00167; AlphaScreen GST-Six1/His-Eya2 binding, biochemical; stronger effect = lower value; activity change, % (concentration not given with the values); hit rate 0.56% among 360,000; in the data active = activity change below about -65%; inconclusive = mostly about -30% to -63%
Target sequence (O00167 whole entry, looked up): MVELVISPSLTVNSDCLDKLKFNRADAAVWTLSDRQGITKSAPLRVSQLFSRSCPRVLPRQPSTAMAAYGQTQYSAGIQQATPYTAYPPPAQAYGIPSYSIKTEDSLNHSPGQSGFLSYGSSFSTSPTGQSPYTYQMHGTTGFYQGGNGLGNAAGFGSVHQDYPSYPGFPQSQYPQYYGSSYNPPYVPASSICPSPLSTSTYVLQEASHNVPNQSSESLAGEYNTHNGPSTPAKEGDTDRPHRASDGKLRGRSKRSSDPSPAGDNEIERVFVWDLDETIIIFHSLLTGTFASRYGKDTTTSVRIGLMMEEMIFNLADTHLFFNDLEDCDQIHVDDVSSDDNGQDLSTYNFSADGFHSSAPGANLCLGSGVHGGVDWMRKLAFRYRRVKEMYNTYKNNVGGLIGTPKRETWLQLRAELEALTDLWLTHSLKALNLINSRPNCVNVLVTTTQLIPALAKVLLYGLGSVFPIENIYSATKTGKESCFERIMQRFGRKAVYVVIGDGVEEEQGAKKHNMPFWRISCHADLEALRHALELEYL
Target sequence (Q15475 whole entry, looked up): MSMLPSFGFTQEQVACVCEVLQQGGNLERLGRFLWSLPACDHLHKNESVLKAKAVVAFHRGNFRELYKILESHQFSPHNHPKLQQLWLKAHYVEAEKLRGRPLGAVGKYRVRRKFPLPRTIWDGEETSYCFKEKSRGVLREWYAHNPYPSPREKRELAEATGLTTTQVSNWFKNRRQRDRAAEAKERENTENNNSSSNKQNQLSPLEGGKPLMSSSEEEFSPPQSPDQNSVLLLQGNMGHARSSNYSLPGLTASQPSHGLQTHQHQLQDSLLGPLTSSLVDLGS
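Compounds are tested against tagged Six1 and Eya2 proteins bridged by glutathione donor and nickel acceptor beads; after a one-hour incubation at 37 °C without light, AlphaScreen emission is recorded.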
IL-1B inflam inh = inhibitors of inflammasome signaling (IL-1 beta secretion). THP-1 LPS/ATP IL-1B secretion, AlphaLISA, 16 h; stronger effect = lower value. AID 743279. hit rate 4.7% among 360,000. activity change, % at 57.5 µM; in the data active = activity change below about -50%; inconclusive = mostly about -30% to -49%
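Secreted IL-1B measured by AlphaLISA bead assay after 16 h compound exposure of THP-1 cells; compounds (final up to 57.5 uM) added 1 h before LPS (250 ng/mL) and ATP (1.25 mM) stimulation; lower signal means less secretion.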
Active calls of the source: *; ? = inconclusive; . = no result given; [ ] = remark or other dose. An excerpt weighted towards active compounds, which were near 18% of everything screened. Unless noted, calls come from the whole dose curve; as a rule, active = well fitted curve in the direction sought with a large enough effect; inconclusive = small, poorly fitted or top-dose-only effect, or another doubt; inactive = no such curve, though single readings can be large; an effect the other way counts as inactive or inconclusive. % is set by controls: 0 for no effect and ±100 for the full control effect.

SMILES	DT40 TDP1 no CPT	DT40 TDP1 CPT	TDP1 inh	CtBP-E1A inh	Six1-Eya2 blk	IL-1B inflam inh
COc1ccc(OC)c(NC(=O)CNC(=O)Cn2cnc3sc(C)cc3c2=O)c1	2.2%	2.1%	0.4%	8.5	3.2	0.0
Cc1c(C(=O)Nc2cccc(C(F)(F)F)c2)sc2nc3n(c(=O)c12)CCC3	23.1µM*	23.1µM*	2.6%	.	.	.
CC(C)(C)c1ccc(NC(=O)c2cc[n+]([O-])cc2)cc1	?	-12.6%	.	-13.0	-1.3	10.9
N#CCSc1ccccc1NC(=O)CN1C(=O)C(=O)N(Cc2ccccc2)C1=O	8.2%	8.1%	1.1%	1.2	-3.1	7.0
O=C(Nc1ccccn1)c1cc2ccccc2o1	?	10.3µM*	5.0%	6.4	1.0	-96.5*
CCOC(=O)c1cnn(-c2cccc(Cl)c2)c1C1CCN(C(=O)OC(C)(C)C)CC1	?	23.1µM*	4.7%	.	.	.
O=C(CCC1CCCN(C(=O)c2ccco2)C1)NCc1ccccc1F (stereo unspecified)	?	18.4µM*	0.0%	2.4	-1.6	24.0
CCc1nc2c(OCc3cccc(Cl)c3)cccn2c1N(C)C(=O)c1ccc(OC)cc1	16.4µM*	?	.	-1.0	-11.9	-0.1
COc1ccc(S(=O)(=O)Nc2c(C(=O)O)[nH]c3ccccc23)cc1OC	5.1%	-7.1%	6.3%	0.1	-12.5	17.0
COCCNC(=O)CCc1ccc(S(=O)(=O)Nc2ccc(C)cc2)cc1	-23.3%	-24.0%	4.7%	4.1	4.0	-0.9
Cc1cc(NC(=O)C2CCCCC2)nc2c1c(=O)oc1ccccc12	?	?	-3.0%	1.5	8.3	-2.8
COc1ccccc1CNCc1ccc(OC)c2ccccc12	16.4µM*	?	.	-0.2	-9.3	-81.9*
CCOC(=O)N1CCC(NC(=O)CS(=O)(=O)Cc2nc(-c3ccccc3C)oc2C)CC1	?	-18.0%	2.6%	4.4	3.5	16.6
COc1ccc(CCNC(=O)C(C)n2c(=O)cc(C(F)(F)F)c3c(C)nn(C)c32)cc1OC (stereo unspecified)	?	?	1.9%	.	.	.
C[C@H](CO)N1C[C@H](C)[C@@H](CN(C)Cc2ccc(-c3ccccc3)cc2)Oc2c(NS(=O)(=O)c3cccs3)cccc2C1=O	?	18.4µM*	4.9%	-6.2	-18.8	?
Cc1cc(Br)cc(C)c1OCC(=O)NNC(=O)CCC(=O)NCc1ccccc1	7.6%	-0.9%	2.6%	.	0.9	6.3
CC1(C)Cc2c(cnn2-c2ccc(F)cc2)C(NC(=O)C2=NNC(=O)CC2)C1 (stereo unspecified)	?	14.6µM*	2.9%	1.7	-1.7	29.4
CCOC(=O)Cc1ccc(NC(=O)Nc2cc3c(cc2N2CCCCC2)n(C)c(=O)n3C)cc1	2.59µM*	4.61µM*	-5.0%	.	.	.
CCCNc1c(N)n(-c2ccccc2)c(=O)[nH]c1=O	16.4µM*	?	-2.3%	7.8	3.0	-0.4
O=C(c1nn(Cc2ccccc2)c(=O)c2ccccc12)N1CCN(c2ccccn2)CC1	?	-2.2%	6.2%	-9.8	-9.2	9.5
CCCNc1nc2ccccc2c(=O)[nH]1	20.6µM*	11.6µM*	2.5%	1.0	-2.3	-69.1*
CCN(CC)S(=O)(=O)c1ccc(N2CCCC2)c(NC(=O)Cc2ccccc2)c1	14.6µM*	?	7.5%	5.6	-2.7	0.0
Cc1c(Cl)cccc1N/C(SCC(=O)N1CCCCCC1)=C(/C#N)c1nc2ccccc2s1	11.6µM*	11.6µM*	7.1%	-4.9	-6.7	-93.5*
CCN(CC)C(=O)[C@H]1C[C@H](CC(=O)NCc2ccco2)C(=O)N2CCc3c([nH]c4cc(CCC(=O)N(C)C)ccc34)[C@]12C	-6.9%	7.2%	0.4%[56.1 µM]	3.4	0.5	-8.0
O=C(/C=C/c1ccc([N+](=O)[O-])cc1)c1ccco1	?	?	.	2.7	4.0	0.0
SMILES	DT40 TDP1 no CPT	DT40 TDP1 CPT	TDP1 inh	CtBP-E1A inh	Six1-Eya2 blk	IL-1B inflam inh
Nc1nc(-c2ccccc2)c(-c2ccc([N+](=O)[O-])cc2)s1	?	?	3.5%	-3.8	-2.2	0.0
Cc1ccc(-c2nnc(SCC(=O)N(C)C)nc2-c2ccc(C)cc2)cc1	23.1µM*	?	2.5%[0.0935 µM]	-3.6	-11.6	-0.3
CN(CC(=O)NCCc1ccc(S(N)(=O)=O)cc1)CC(=O)Nc1ccccc1Cl	-16.1%	-17.8%	0.3%	17.8	-0.1	-3.7
COc1ccc(C(=O)Nc2cc(Cl)cc(Cl)c2)c(OC)n1	?	?	-3.8%	11.9	5.6	-17.6
CCOC(=O)[C@]12CCCC=C1N(Cc1cccc3ccccc13)C(=O)[C@H](CC(=O)NCc1ccc(OC)c(OC)c1)C2	16.4µM*	?	.	-3.2	-18.8	-69.2*
C(=C\c1ccccc1)/C=N/n1cnnc1	?	-4.9%	6.2%	4.4	5.3	13.9
COc1cccc(SCc2noc(C(=O)NCc3ccccc3)c2C(=O)NCc2ccccc2)c1	-3.0%	10.0%	3.5%	0.0	1.1	15.4
Cc1ccccc1CCNC(=O)c1cc(C2CC2)nc2c1cnn2C(C)C	?	20.6µM*	-6.3%	21.6	7.0	-23.7
OC[C@@H]1CN(Cc2cccnc2)C[C@H](n2cnc3c(N4CCOCC4)ncnc32)O1	-2.0%	-14.2%	.	1.1	-2.0	-4.5
C[C@@]12C(=O)N(Cc3ccco3)CC(=O)N1[C@H]1c3cc(Cl)ccc3OC[C@@H]1[C@@H]2c1ccccc1	?	?	5.4%	-2.5	-14.5	?
COc1cccc(NC(=O)C(Cc2ccccc2)n2cccc2)c1 (stereo unspecified)	-23.3%	-21.0%	7.7%	-1.8	-13.9	-73.0*
CCCCC(CC)COC(=O)CC(C(=O)OCC(CC)CCCC)S(=O)(=O)O (stereo unspecified)	?	-10.5%	9.5%	.	.	.
CC1(c2nnc(-c3ccccc3)o2)CC(c2ccc(Cl)cc2)=NO1 (stereo unspecified)	-27.7%	-11.3%	1.2%	.	0.8	1.9
CC(C)c1ccc(C(=O)Nc2ccc(CN3CCOCC3)cc2)cc1	?	?	.	-5.5	11.3	-54.5*
CCc1c(C)sc(NC(=O)c2ccoc2C)c1C(N)=O	?	?	3.9%	-9.0	-25.1	-56.2*
O=C(/C=C\c1ccc2c(c1)OCO2)c1ccc(F)cc1	.	.	3.7%[21 µM]	.	.	.
